# Results taken from ChEMBL document CHEMBL4513216, “Probing the Open Global Health Chemical Diversity Library for Multistage-Active Starting Points for Next-Generation Antimalarials” (ACS Infect Dis, 2020).
# Screen size: about 69,000 compounds; about 8,600 (12%) showed an effect of 50% or more. This excerpt belongs to a sample that is enriched for strong results.
# Tested on: Plasmodium berghei
# Experiment: Screen against P. berghei liver stage (PbLuc), transformed with Luciferase, at 10uM
# Assay type: functional, HepG2
# Conditions: tested at 10 uM
row,Structure (SMILES),INHIBITION
1,CCC(=O)NCCc1cc2nc(-c3ccncc3)ccn2n1,21.4%
2,CN(C)CC(O)Cn1cc(NCc2ccc(Br)cc2)cn1 (centres undefined),33.1%
3,CC(C)C(=O)N1Cc2ccccc2CC2(CCCN2C)C1 (centres undefined),37.5%
4,COc1cccc(-n2c(C)cc(C(=O)NCCCC(N)=O)c2C)c1,-5.25%
5,CC(C)C(=O)Nc1cc(C(=O)NC2CC(C)(C)NC(C)(C)C2)nn1C,44.6%
6,Cc1oncc1C(=O)NCC1(O)CCc2ccccc2C1 (centres undefined),67.1%
7,O=C(NCC1CC1)C1CN(Cc2ccncc2)Cc2ccnn2C1 (centres undefined),-2.35%
8,Cc1cc(N2CCC(N(C)C(=O)c3ccc(C#N)cc3)CC2)nc(C)n1,81.1%
9,COc1ncc(NCc2ccc(C#N)cc2)cc1C(N)=O,8.12%
10,O=C(C1CCOCC1)N1CC[C@H]2[C@H]1CCN2c1nncs1,40.8%
11,O=C(NCCNc1cc(N2CCCC2)ncn1)c1cnccn1,19.2%
12,O=C(c1cnccn1)N1CCCC2(CCCN2Cc2cccnc2)C1 (centres undefined),-8.85%
13,CNc1nc(C)c(C(=O)N2C[C@@H](C(=O)O)[C@H](C3CC3)C2)s1,83.8%
14,O=C1CN(CCS(=O)(=O)c2ccc(Cl)cc2)CCN1,14%
15,CC(C)n1nnc(CC(=O)NCC2(c3ccccc3F)CCOCC2)n1,27.05%
16,CCCS(=O)(=O)N1CCc2nc(N3CCOCC3)nc(N(C)C)c2C1,43.8%
17,c1ccc(CCN2CCCC(c3ccnc4nccn34)C2)cc1 (centres undefined),39.1%
18,CC(=O)N1CCCC1c1nccnc1Nc1cccc(C)n1 (centres undefined),39.2%
19,CSc1cc2c(cc1NC(=O)NCC(=O)N(C)C)OCCO2,35.9%
20,CN(C)S(=O)(=O)N1CCC2(COCc3cnc(NCC4CC4)nc32)C1 (centres undefined),62.8%
21,O=c1cc(CNS(=O)(=O)C2CC2)nc2n1CCCN(CC1CC1)C2,33.1%
22,Cc1ccc(N2CCc3sc(C(=O)N4CCOCC4)cc32)nn1,-34%
23,O=C1CCC2(CCCN(CCn3cc(Cl)cn3)C2)CN1C1CCCC1 (centres undefined),31.5%
24,Cc1cc2nc(C(C)C)cc(N3CCC(N(C)C)C3)n2n1 (centres undefined),17.7%
25,O=C(COC1CCCC1)N1C[C@@H]2CN(Cc3ccoc3)CCO[C@@H]2C1,29.8%
26,OCCN1CCN(CCOCC(F)(F)F)CC1,28.3%
27,CN1CCN(C(=O)c2ccccc2)CC(Cc2cc(N(C)C)ncn2)C1 (centres undefined),21.1%

row,Structure (SMILES),INHIBITION
1,CCNC(=O)[C@@H]1C[C@H](N)CN1C(=O)C1(c2ccc(OC)cc2)CCCC1,-12.7%
2,Cc1cc(NC(=O)CC2(Cn3cnnn3)CCCCC2)nn1C,39.1%
3,Cc1nnc(N2C[C@@H](OCCCn3cccn3)[C@H]3OCCC[C@H]32)s1,50.1%
4,CN1CC2(CCN(C(=O)c3cccc(-n4cccn4)c3)CC2)OC1=O,12%
5,CCc1nc(CN2CCCN(C(=O)c3cnc(C)cn3)CC2)cs1,10.733%
6,COCC(=O)NCC1CCC(c2nnc(-c3ccncc3)o2)CC1 (centres undefined),13.7%
7,CC(=O)NCCn1ccc(-c2ccccn2)n1,-13%
8,CC(C)(C)c1cc(NC(=O)C2COCCO2)n(-c2ccccn2)n1 (centres undefined),30.7%
9,Cc1ccsc1CN(C)Cc1ncccc1C(=O)O,68.3%
10,CCCS(=O)(=O)N1C[C@@H](Oc2ncccc2F)[C@H]2OCCC[C@H]21,30.3%
11,CCNc1ccnc(N2Cc3cnn(Cc4ccc(F)cc4)c3C2)n1,78.4%
12,Cc1c[nH]c(CN2CCOC(c3ccc(Cl)c(Cl)c3)C2)c(C)c1=O (centres undefined),19.8%
13,CCN1CC(C(=O)NCCn2cccc2)CC1=O (centres undefined),43.9%
14,CN1C(=O)[C@@H]2CC[C@H]1CN(C(=O)Nc1ccccc1C(F)(F)F)C2,-53.7%
15,O=C1CC2(CCN(Cc3ccoc3)CC2)CN1Cc1cc(F)cc(F)c1,73.4%
16,O[C@H]1[C@H](n2cc(-c3cccnc3)nn2)c2ccccc2C12CCNCC2,31.2%
17,Cc1ccnc(C2CN(Cc3ccc(-c4ccccc4C(=O)O)o3)C2)n1,14.35%
18,CN1N=C(C(=O)N(Cc2ccco2)C2CC2)CCC1=O,19%
19,O=S1(=O)NC(C2CCCN(S(=O)(=O)N3CCCC3)C2)=Nc2ccccc21 (centres undefined),4.535%
20,COCCNC(=O)Nc1cc2c(cc1SC)OCCO2,69.1%
21,COCCN(CCC#N)Cn1cc(Cl)cn1,5.29%
22,O=C1CNc2ncnc(Nc3cnn(Cc4ccc(F)cc4)c3)c2N1,65.8%
23,CS(=O)(=O)NC1CCCN(C(=O)NCc2cccnc2)C1 (centres undefined),-6.62%
24,O=C(N1CCOCC1)N1CCc2ncc(CN3CCCCC3)n2CC1,15.9%
25,Cc1nc(CN2C(=O)C[C@H]3[C@H]2CCN3C2CCOCC2)cs1,20.1%
26,Cc1cc(N2CCN(Cc3ccc(-c4cc[nH]n4)o3)CC2)cc(C)n1,52.4%
27,Cc1[nH]ccc1C(=O)NC1CCC(N2C(=O)CCC2=O)CC1 (centres undefined),-86.5%
